Most compounds without a hit are left out; they make up all but 2.1% or so of the library.
HIF-2a block = HIF-2a reporter inhibitors, primary screen, luminescence, 786-0 RCC cells; 786-0 RCC cells HIF-2a reporter, luciferase luminescence, overnight; inhibition, % at 18.8 µM; 0.72% of 360,000 active; AID 624352, 2012;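 active = inhibition of the luminescence signal of 40% or more relative to plate controls, in a single-dose primary screen at 18.75 µM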
EWS-Fli inh = EWS/Fli-driven NR0B1 reporter inhibitors, primary screen, A673 cells, NR0B1 luciferase, luminescence, MLPCN library | 0.67% of 350,000 active | inhibition, % at 12.6 µM | viability-normalised;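 active = mean inhibition of at least 50% after viability correction, with every replicate also passing that limit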;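 note: firefly luciferase signal divided by Alamar Blue viability fluorescence both relative to DMSO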
KKLEB tox = cytotoxicity in KKLEB CF airway cells, primary screen, cytotoxicity control for CF NF-kB inhibitor project, cell-based, uHTS, fluorescence assay plates; KKLEB CF airway cells viability, ATPlite luminescence, overnight; hits give low values; cells stimulated with P. aeruginosa culture filtrate; activity change (cytotoxicity), % at 5 µM; 0.36% of 360,000 active; AID 602141, 2011;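 active = corrected activity change at or below -50% at 5 µM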
PAX8 inh HTS = inhibitors of PAX8-driven TPO luciferase reporter, primary screen, RMG-I cells, single concentration; SteadyGlo, 24 h; inhibition, % at 12.6 µM; 1.2% of 360,000 active;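 active = mean replicate inhibition at least 60% with every replicate also reaching 60%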;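 note: luciferase light reporting Pax8 driven TPO promoter activity; plate controls were median of neutral control wells for no effect and mitoxantrone controls for full effect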
CF NFkB block = inhibitors of PAF-induced NF-kB signaling, primary screen, cell-based, GFP fluorescence, uHTS; KKLEB NF-kB-GFP reporter, GFP fluorescence overnight; inhibition, % at 5 µM; 0.86% of 360,000 active;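 active = at least 50% inhibition at 5 µM, scaled per plate between neutral and stimulator controls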;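 note: PAF is a Pseudomonas aeruginosa culture filtrate used as stimulus; plate controls were PAF-stimulated DMSO wells for no effect and unstimulated DMSO wells for full effect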
Mdm2 MdmX conf = retested Mdm2-MdmX interaction blockers, confirmation, cell-based, luminescence, single concentration, set 2. shares compounds with HIF-2a block. SaOS-2 split-luciferase Mdm2/MdmX complementation. inhibition, % at 8 µM. 99% of 740 active. AID 504601, 2011;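 active = mean inhibition of the luminescence signal across two replicates at or above 26 percent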
Target sequence (O15151 whole entry, looked up): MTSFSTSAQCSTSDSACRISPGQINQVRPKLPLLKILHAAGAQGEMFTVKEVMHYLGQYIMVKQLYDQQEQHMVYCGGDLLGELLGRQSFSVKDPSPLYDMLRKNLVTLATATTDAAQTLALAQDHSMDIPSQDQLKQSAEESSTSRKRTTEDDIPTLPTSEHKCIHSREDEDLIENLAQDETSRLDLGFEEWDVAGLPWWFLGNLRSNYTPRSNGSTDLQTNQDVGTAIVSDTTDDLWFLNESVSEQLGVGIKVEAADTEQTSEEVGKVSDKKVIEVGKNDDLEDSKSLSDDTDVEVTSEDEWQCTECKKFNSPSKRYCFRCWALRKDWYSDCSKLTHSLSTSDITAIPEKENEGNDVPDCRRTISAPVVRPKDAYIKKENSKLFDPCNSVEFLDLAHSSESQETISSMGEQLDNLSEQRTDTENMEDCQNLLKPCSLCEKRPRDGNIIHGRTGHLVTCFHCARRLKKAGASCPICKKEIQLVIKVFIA
Target sequence (Q00987 whole entry, looked up): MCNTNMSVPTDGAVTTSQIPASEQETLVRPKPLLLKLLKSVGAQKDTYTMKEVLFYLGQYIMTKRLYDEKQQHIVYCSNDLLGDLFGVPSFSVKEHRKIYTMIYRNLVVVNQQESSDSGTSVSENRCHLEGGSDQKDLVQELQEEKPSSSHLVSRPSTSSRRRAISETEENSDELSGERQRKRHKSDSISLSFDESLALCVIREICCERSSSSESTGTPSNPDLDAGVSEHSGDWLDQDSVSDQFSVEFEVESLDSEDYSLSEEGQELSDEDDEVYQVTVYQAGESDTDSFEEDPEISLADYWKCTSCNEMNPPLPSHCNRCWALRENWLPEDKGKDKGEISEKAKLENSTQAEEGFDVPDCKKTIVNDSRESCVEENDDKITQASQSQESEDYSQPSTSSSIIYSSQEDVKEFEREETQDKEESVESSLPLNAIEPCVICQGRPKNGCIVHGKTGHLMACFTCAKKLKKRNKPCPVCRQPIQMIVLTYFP
HIF-2a inh conf = HIF-2a reporter inhibitor retest, confirmation, luminescence, 786-0 RCC cells. HIF-2a luciferase reporter luminescence, overnight. 56% of 1,800 active. inhibition, % at 18.8 µM. AID 651580, 2012. shares compounds with HIF-2a block;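 active = mean inhibition across four replicates of at least 40 percent at the single tested concentration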
HIF-1a cs = HIF-1a luciferase reporter signal reduction – MiaPaCa-2 cells, single concentration, counter-screen for HIF-2a inhibitor project, confirmation. shares compounds with HIF-2a block. MiaPaCa-2 HIF-1a luciferase reporter, desferoxamine, overnight. inhibition, % at 18.8 µM. 72% of 1,800 active. AID 651589, 2012;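 active = mean inhibition of the reporter signal across four replicates at the single tested dose of 50% or more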
Active calls of the source: *; ? = inconclusive; nt = not tested or not shown.

SMILES | HIF-2a block | EWS-Fli inh | KKLEB tox | PAX8 inh HTS | CF NFkB block | HIF-2a inh conf | HIF-1a cs | others
COc1ccc(-c2csc3ncn(-c4cccc(C)c4)c(=O)c23)cc1OC | 41.2* | 9.3 | -4.3 | -0.7 | 10.2 | 2.0 | 2.4
COc1ccc2c3c(n(C)c2c1)[C@@H](CO)N(C(=O)Nc1ccc(F)cc1)CC31CN(CC2CCOCC2)C1 | nt | 7.0 | nt | nt | nt | nt | nt
O=S(=O)(c1ccc(Cl)cc1)c1snnc1-c1ccccc1 | 58.0* | nt | -3.3 | nt | 40.4 | 62.5* | 102.7* | Mdm2 MdmX conf=103.2*
COc1ccc(C(=O)O/N=C(\N)Cc2ccc(Cl)cc2)cc1OC | 61.9* | nt | -13.6 | nt | 11.9 | 4.5 | -68.5
COc1cccc(NCc2cc3c(C(C)(C)C)nn(-c4ccccc4)c3[nH]c2=O)c1 | 2.4 | nt | 15.3 | nt | -19.5 | nt | nt
O=C(Nc1ccc([N+](=O)[O-])cc1)Nc1ccc(OC(F)F)c(Cl)c1 | 41.6* | nt | -69.2* | 83.2* | 64.1* | -70.4 | 100.1*
CCOC(=O)c1ccc(-c2ccc(N3C(c4ccsc4)=Cc4ccc(F)cc4C3c3c[nH]c4ccc(C#N)cc34)cc2)cc1F (stereo not given) | 70.9* | -3.4 | nt | -36.1 | nt | 46.6* | 40.5
CC(C)(C)c1ccc(Cn2nnc3c(=O)[nH]c(C4CCCN(C(=O)c5cccs5)C4)nc32)cc1 (stereo not given) | 42.5* | 24.7 | 5.0 | 7.3 | -1.8 | 13.9 | 84.1*
C[C@@H](NC(=O)C[C@H]1C=C[C@@H](NC(=O)Nc2ccc3c(c2)OCO3)[C@H](CO)O1)c1ccccc1 | nt | -0.8 | nt | -10.6 | nt | nt | nt
COc1ccc(CCn2c(SCC(=O)Nc3cc(C)on3)nc3ccsc3c2=O)cc1OC | -4.2 | nt | 5.5 | nt | 2.7 | nt | nt
CC(C)(O)C#Cc1ccc([C@@H]2[C@H](CO)N3CCCCN(C(=O)c4ccncc4)C[C@@H]23)cc1 | nt | -14.3 | nt | 0.2 | nt | nt | nt
COc1ccc(-n2c(C(C)n3nc(C)c([N+](=O)[O-])c3C)n[nH]c2=S)cc1 (stereo not given) | 14.5 | nt | 12.2 | nt | -13.0 | nt | nt
CN(C)CCCn1cnc2c(c1=N)C(c1ccccc1)c1ccc3ccccc3c1O2 (stereo not given) | 92.6* | ? | -27.9 | 50.0 | -8.2 | 9.8 | 105.8* | Mdm2 MdmX conf=103.0*
CCn1c(SCC(=O)N/N=C/c2ccc(OC)c(OC)c2)nc2ccccc21 | -5.4 | nt | -12.8 | nt | 11.6 | nt | nt
COc1ccc(S(=O)(=O)N(C)C[C@@H]2Oc3c(NC(=O)c4nc5ccccc5s4)cccc3C(=O)N([C@@H](C)CO)C[C@H]2C)cc1 | nt | 44.8 | nt | nt | nt | nt | nt
c1ccc(-n2nnnc2Sc2ncnc3sc4c(c23)CCCC4)cc1 | 40.7* | nt | -51.8* | 21.9 | 82.5* | 14.8 | 62.4*
Nc1nc(SCc2ccccc2)c2[nH]cnc2n1 | -36.8 | 1.4 | -21.5 | 1.4 | 22.1 | nt | nt
CCNC(=S)NNC(=O)c1ccccn1 | 9.7 | nt | 3.6 | -18.4 | -21.2 | nt | nt
CCC(=O)NC[C@@H]1[C@@H](c2ccc(-c3cccc(F)c3)cc2)[C@@H](CO)N1CC1CC1 | nt | 8.0 | nt | nt | nt | nt | nt
COc1ccccc1C(=O)Nc1ccc2c(c1)OC[C@@H](C)N(C)C[C@H](C)[C@H](OC)CN(C)C2=O | nt | 6.9 | nt | 8.3 | nt | nt | nt
N#C[C@H]1[C@@H](c2ccccc2C2=CCCC2)[C@@H](CO)N1C(=O)Cc1ccncc1 | nt | 17.3 | nt | -6.1 | nt | nt | nt
Cn1nnnc1Sc1ncnc2scc(-c3cc4ccccc4o3)c12 | 97.0* | 11.9 | -85.5* | 89.9* | 82.8* | 96.2* | 107.1* | Mdm2 MdmX conf=103.2*
O=C(Nc1cc(F)ccc1F)N1CC(=O)N2[C@H](CO)[C@@H](c3ccc(C#CC4CCCC4)cc3)[C@H]2C1 | nt | nt | nt | 10.7 | nt | nt | nt
CCOC(=O)c1cccc(NC(=O)/C=C/c2ccc3c(c2)OCO3)c1 | 46.6* | nt | -2.3 | -41.4 | -10.9 | 68.8* | 37.5
O=C(Nc1ccccc1)NN(C(=O)CCl)c1ccccc1 | 58.1* | 33.7 | -33.8 | 99.5* | 69.7* | 67.3* | 90.0* | Mdm2 MdmX conf=103.0*
SMILES | HIF-2a block | EWS-Fli inh | KKLEB tox | PAX8 inh HTS | CF NFkB block | HIF-2a inh conf | HIF-1a cs | others
CCCNC(=O)N1CC2(C1)[C@@H](c1ccccc1)[C@H](CO)N2CC1CC1 | nt | -15.1 | nt | -7.9 | nt | nt | nt
Cc1ccc(C2=NN(C(=O)CCl)C(c3ccco3)C2)o1 (stereo not given) | 11.2 | 49.0 | -16.7 | -15.5 | 27.0 | nt | nt | Mdm2 MdmX conf=103.0*
CC(C)CC#Cc1ccc([C@@H]2[C@@H](CO)N3C(=O)CN(C(=O)NC4CCCCC4)C[C@H]23)cc1 | nt | -9.2 | nt | -7.0 | nt | nt | nt
C[C@H](CO)N1C[C@H](C)[C@H](CN(C)S(=O)(=O)c2cccs2)Oc2ccc(NC(=O)Nc3ccc4c(c3)OCO4)cc2C1=O | nt | 3.7 | nt | nt | nt | nt | nt
Cc1cc(O)c(C(C)C)cc1C1(c2cc(C(C)C)c(O)cc2C)OC(=O)c2ccccc21 | 50.0* | 28.7 | 0.7 | 89.0* | 33.3 | 62.8* | 107.3*
CC(C)(O)C#Cc1ccc(N2C(c3ccsc3)=Cc3ccc(F)cc3C2c2c[nH]c3ccc(C#N)cc23)cc1 (stereo not given) | -30.7 | -14.3 | nt | 20.8 | nt | nt | nt
C[C@@H]1CCCCO[C@H](CN(C)S(=O)(=O)c2cn(C)cn2)[C@@H](C)CN([C@@H](C)CO)C(=O)c2cc(NC(=O)c3ccccc3)ccc2O1 | nt | -10.8 | nt | -1.7 | nt | nt | nt
CCOC(=O)c1c(C)nn(-c2ccc(NC(=O)/C=C/C(=O)O)cc2)c1C | 74.5* | 48.3 | 7.3 | 18.3 | -2.6 | 48.2* | 30.0
C[C@H](CO)N1C[C@H](C)[C@@H](CN(C)C(=O)c2cnccn2)Oc2ncc(C#CCC3CCCC3)cc2C1=O | nt | -2.6 | nt | nt | nt | nt | nt
C[C@H](CO)N1C[C@H](C)[C@H](CN(C)C(=O)c2ccc3ccn(C)c3c2)OCc2cn(nn2)CCCC1=O | nt | 1.5 | nt | -7.8 | nt | nt | nt
COc1ccc(S(=O)(=O)N2CC[C@H]3[C@H](CO)Nc4ccc(-c5cccc(C#N)c5)cc4[C@H]32)cc1 | nt | -3.3 | nt | 31.0 | nt | nt | nt
COc1ccc(NC(=O)N(C)C[C@@H]2Oc3cc(C#CCC(C)C)ccc3S(=O)(=O)N([C@@H](C)CO)C[C@H]2C)cc1 | nt | 15.5 | nt | 50.4 | nt | nt | nt
CCCC(NC(=O)CCc1c(C)c2cc3c4c(oc3c(C)c2oc1=O)CCCC4)C(=O)O (stereo not given) | 52.1* | 42.9 | 7.1 | -0.2 | 14.3 | 66.8* | 50.5*
Cc1nc(NC2=NCN(CCCN3CCOCC3)CN2)nc2c(C)cccc12 | 4.4 | nt | 7.4 | nt | -45.6 | nt | nt | Mdm2 MdmX conf=66.2*
